Bioassay records deposited in PubChem BioAssay by several laboratories.
TLR4-MyD88 BLA: inhibitors of human TLR4-MyD88 binding | inhibition, % at 8.4 µM | O00206+Q99836 | AID 861 | 200,000 tested, 0.18% active | HeLa CL3-4 TLR4/MyD88 BLA complementation, FRET ratio; in the data active = inhibition above about 25%
NOD2 RIPK2 PPI: blocks binding of human NOD2 to RIPK2. CHO BLA complementation NOD2-RIPK2, CCF4 ratio. inhibition, % at 4.98 µM. 360,000 tested, 0.38% active; in the data active = inhibition above about 21%
ANO1 block: mouse TMEM16A channel inhibition, primary screen. normalized B-score (activity score, 25-100; higher = stronger inhibition) at 10 µM. 310,000 tested, 1.2% active. AID 588511. HEK293 TMEM16A/YFP iodide influx fluorescence, ionomycin. Q8BHY3;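 active = ratio plate-corrected score three or more library SD toward inhibition, starting fluorescence score within five deviations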;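 also: score derived from kinetic fluorescence span divided by baseline fluorescence per well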
ANO1 activ: mouse TMEM16A channel activation, primary screen; Q8BHY3; HEK293 TMEM16A/YFP-H148Q/I152L, iodide quench fluorescence; active compounds read low; B-score at 10 µM; 340,000 tested, 0.3% active;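 active = fluorescence-ratio B-score plate-corrected deviation score at least 3 library SD below zero, with starting fluorescence score within 5 deviations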;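 also: channel opened by trigger with iodide after compound preincubation; score built on the fluorescence ratio of max minus min over baseline; more negative score means more quench and so TMEM16A activation or potentiation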
TLR9-MyD88 inh: inhibitors of human TLR9-MyD88 binding | Q9NR96+Q99836 | inhibition, % at 4.98 µM | AID 504734 | CHO BLA complementation TLR9-MyD88, CCF4 FRET ratio | 340,000 tested, 0.21% active;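 active = inhibition above the mean over all tested compounds plus 3 SD, cut at about 21% in these data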
HTR2A ag: activates the mouse 5-HT2A serotonin receptor; 360,000 tested, 0.66% active; AID 624169; P35363; CHO-K1 mHTR2A beta-arrestin complementation, luminescence; percent of 30 µM serotonin response; activation, % at 7.6 µM;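 active = activation above a run cutoff, the mean activation of all tested compounds plus 3 SD, cut at about 14% in these data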
TMEM16A reconf: reconfirmed blocker of mouse TMEM16A calcium-activated chloride channel. shares compounds with ANO1 block. HEK293 TMEM16A/YFP-H148Q, iodide quench fluorescence; ionomycin added to raise cell calcium. inhibition, % at 10 µM. 2,300 tested, 39% active;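 active = mean duplicate percent inhibition, scaled so buffer wells are 0 and the reference blocker 100, over three buffer SD above buffer mean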
HEK293 Ca mobil: alters calcium mobilization in TMEM16A HEK293 cells, counter-screen; shares compounds with ANO1 block; TMEM16A/YFP HEK293, Fluo4 calcium mobilization; calcium response (% of ionomycin), % at 10 µM; 2,300 tested, 2% active; AID 652231;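 active = duplicate-averaged calcium signal over 20% of the ionomycin maximum, relative to buffer baseline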;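 also: each well's signal is peak minus trough fluorescence divided by its pre-addition baseline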
Parental YFP cnt: parental YFP-HEK293 iodide quench counter-screen activity; shares compounds with ANO1 block; ionomycin; YFP ratio F(max-min)/F0 at 10 µM; 2,300 tested, under 10 active; AID 652233;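 active = yellow fluorescent protein signal ratio exceeding the buffer control mean by over 5 SD of those controls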;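 also: ratio is mean of duplicate wells from kinetic YFP trace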
ClC-1 inh: rat ClC-1 inhibition, TMEM16A specificity screen. shares compounds with ANO1 block. ratio percent, % at 10 µM. 2,300 tested, under 10 active. CHO ClC-1-YFP, iodide influx fluorescence quench; iodide control reads 0, buffer control 100;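 active = duplicate-mean ratio percent above the mean of iodide-only control wells, which defines zero, plus 5 of their SD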;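 also: higher percent means stronger block of ClC-1 iodide influx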
Target sequence (P35524 whole entry, looked up): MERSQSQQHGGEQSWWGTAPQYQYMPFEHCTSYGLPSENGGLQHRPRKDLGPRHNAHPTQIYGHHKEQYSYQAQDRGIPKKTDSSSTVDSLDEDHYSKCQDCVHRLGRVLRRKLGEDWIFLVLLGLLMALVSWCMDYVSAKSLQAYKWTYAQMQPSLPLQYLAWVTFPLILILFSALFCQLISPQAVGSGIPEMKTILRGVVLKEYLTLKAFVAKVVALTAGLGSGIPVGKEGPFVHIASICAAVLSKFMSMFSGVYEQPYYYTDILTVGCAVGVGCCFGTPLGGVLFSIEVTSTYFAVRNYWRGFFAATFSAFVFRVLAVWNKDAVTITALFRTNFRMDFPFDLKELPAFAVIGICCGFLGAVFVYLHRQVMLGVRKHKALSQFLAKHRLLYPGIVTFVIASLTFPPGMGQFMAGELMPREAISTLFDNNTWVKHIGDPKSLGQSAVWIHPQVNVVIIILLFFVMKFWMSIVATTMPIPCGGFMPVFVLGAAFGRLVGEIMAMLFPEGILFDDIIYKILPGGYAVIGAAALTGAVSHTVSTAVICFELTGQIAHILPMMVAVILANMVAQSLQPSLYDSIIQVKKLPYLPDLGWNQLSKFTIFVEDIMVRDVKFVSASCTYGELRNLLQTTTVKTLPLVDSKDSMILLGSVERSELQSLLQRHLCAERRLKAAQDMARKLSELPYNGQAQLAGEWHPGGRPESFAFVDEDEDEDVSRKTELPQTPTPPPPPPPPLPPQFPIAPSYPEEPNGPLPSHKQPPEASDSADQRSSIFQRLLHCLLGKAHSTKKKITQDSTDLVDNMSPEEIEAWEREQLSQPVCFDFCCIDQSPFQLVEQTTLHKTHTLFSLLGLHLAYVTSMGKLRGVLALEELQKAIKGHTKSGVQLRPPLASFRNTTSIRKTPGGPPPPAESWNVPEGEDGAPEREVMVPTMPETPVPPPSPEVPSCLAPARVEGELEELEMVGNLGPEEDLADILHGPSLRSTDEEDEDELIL
Numbers stand for hits; . = inactive; / = no result shown. Rows were chosen to be rich in hits. Some 2.4% of all compounds tested hit in one or more screens of this group.

SMILES | TLR4-MyD88 BLA | NOD2 RIPK2 PPI | ANO1 block | ANO1 activ | TLR9-MyD88 inh | HTR2A ag | TMEM16A reconf | HEK293 Ca mobil | Parental YFP cnt | ClC-1 inh
CCCc1nc(N2CCOCC2)c(C#N)c2c1CCCC2 | . | . | 100 | . | . | . | . | . | . | .
Cc1cccc(NC(=O)c2ccc(OCC3CCCO3)cc2)c1C (configuration not stated) | . | . | . | . | . | . | / | / | / | /
C=C1C(=O)C23C(O)C1CCC2C12COC3(O)C(O)C1C(C)(C)CCC2O (configuration not stated) | / | . | / | / | / | . | / | / | / | /
N#CC(C#N)=C1C=C2C=C(N3CCCCCC3)CCC2CC1 (configuration not stated) | . | . | / | . | . | . | / | / | / | /
CN1/C(=C\C(=O)COc2ccc3c(c2)OCO3)C(C)(C)c2ccccc21 | . | . | . | . | . | . | . | . | . | .
CC1CCC(C(C)C)C(OC(=O)C[n+]2cc(-c3ccc(Cl)cc3)n3c2CCC3)C1 (configuration not stated) | / | . | . | . | . | . | / | / | / | /
CN(CC(=O)NCCc1ccc(Cl)cc1)S(=O)(=O)c1cccs1 | / | . | . | . | . | . | / | / | / | /
Cc1cc(-c2nc3cccnc3s2)ccc1NS(=O)(=O)c1ccc2c(c1)OCCO2 | . | . | . | . | . | . | / | / | / | /
O=C(OCc1ccccc1Cl)c1cccnc1Cl | . | . | . | . | . | . | / | / | / | /
CC(C)CC(=O)NC(=S)Nc1ccc(Cl)cn1 | . | . | . | . | . | . | / | / | / | /
C[n+]1c(-c2ccccc2)cc2c(=Cc3ccc([N+](=O)[O-])cc3)c3ccccc3n21 | / | . | / | . | . | . | / | / | / | /
COc1ccc(NC(=O)N(Cc2ccc(C)cc2)Cc2cccnc2)c(OC)c1 | . | . | . | . | . | . | / | / | / | /
O=S(=O)(c1cccc2nonc12)N1CCCCCC1 | . | . | . | . | . | . | . | . | . | .
Cc1cc2c(c(=O)n1CC1CCCO1)C(c1ccco1)C(C#N)=C(N)O2 (configuration not stated) | . | . | . | . | . | . | / | / | / | /
COc1cc2ccccc2cc1C(=O)Nc1ccccc1Cl | / | . | 100 | . | . | . | 70.0% | . | . | .
CCCc1nnc(NC(=O)C(CC)OC(=O)c2cc(C)nc3ccccc23)s1 (configuration not stated) | . | . | 100 | . | . | . | . | . | . | .
Cc1cc(-c2cccs2)c2c(N)c(C(=O)c3ccc4c(c3)OCO4)sc2n1 | . | . | . | . | . | . | / | / | / | /
CC1CCCC(NC(=O)C2CCN(S(=O)(=O)N3CCOCC3)CC2)C1C (configuration not stated) | . | . | 25 | . | . | . | . | . | . | .
O=C1CC(Cc2ccccc2)C(=O)N1CCc1ccc2c(c1)OCO2 (configuration not stated) | . | . | . | . | . | . | / | / | / | /
Cc1ccc(NC(=O)CSC2=C(C#N)C(c3ccco3)CC(=O)N2)cc1 (configuration not stated) | . | . | 25 | . | . | . | . | . | . | .
CCOC(=O)c1cnc2c(C)c(Cl)ccc2c1N1CCOCC1 | . | . | . | . | . | . | / | / | / | /
Cc1cccc(C)c1NC(=S)N1CCOCC1 | / | . | . | . | . | . | / | / | / | /
Cc1nnc(-c2cnn(C)c2N)n1CCCN1CCOCC1 | . | . | . | . | . | . | / | / | / | /
CCOc1ccc(CONS(=O)(=O)c2ccc(NC(C)=O)cc2)cc1Cl | . | . | 25 | . | . | . | 23% | . | . | .
Cc1cc(F)ccc1S(=O)(=O)Nc1ncnc2sc3c(c12)CCC3 | . | . | . | . | . | . | / | / | / | /
SMILES | TLR4-MyD88 BLA | NOD2 RIPK2 PPI | ANO1 block | ANO1 activ | TLR9-MyD88 inh | HTR2A ag | TMEM16A reconf | HEK293 Ca mobil | Parental YFP cnt | ClC-1 inh
CCN(CC)S(=O)(=O)c1cc(NS(=O)(=O)c2cccc(Cl)c2)ccc1C | . | . | 25 | . | . | . | 28.0% | . | . | .
CC1=C(Sc2nc3ccccc3[nH]2)C(=O)NC(C)(C)C1 | . | . | . | . | . | . | / | / | / | /
CCCCCCCCCc1nc2sc3c(c2c(=O)n1NC(=O)c1ccccc1[N+](=O)[O-])CC(C)(C)OC3 | . | . | 25 | . | . | . | . | . | . | .
Cc1cccc(-c2nsc(SCC(=O)Nc3ccc4c(c3)OCO4)n2)c1 | . | . | . | . | . | . | / | / | / | /
NS(=O)(=O)c1ccc(N/N=C/c2ccc[nH]2)c([N+](=O)[O-])c1 | / | . | . | . | . | . | / | / | / | /
CC1CCN(c2oc(Cc3cccc4ccccc34)nc2C#N)CC1 | . | . | 25 | . | . | . | . | . | . | .
Cc1cc(Cl)ccc1OCc1nc(-c2ccc(O)cc2)n[nH]1 | . | . | 25 | . | . | . | 26% | . | . | .
CN(CC(=O)Nc1ccc(Cl)cc1)C(=O)c1cccc(S(=O)(=O)N2CCN(Cc3ccccc3)CC2)c1 | / | . | 25 | . | . | . | . | . | . | .
O=C(CSc1ccc(Cl)cc1)N1CCN(c2ncc(C(F)(F)F)cc2Cl)CC1 | . | . | 100 | . | . | . | . | . | . | .
O=C(CCc1ccccc1)c1c(O)cc(O)cc1O | / | . | 100 | . | . | . | 47.0% | . | . | .
CC(OC(=O)c1ccccc1Nc1ccc(SC(F)F)cc1)C(N)=O (configuration not stated) | . | . | 25 | . | . | . | . | . | . | .
Nc1nc(-c2ccccc2)c(-c2ccccc2)n1N | / | . | . | . | . | . | . | . | . | .
Cc1nn(C)c(C)c1NS(=O)(=O)c1ccc(Cl)cc1 | / | . | . | . | . | . | / | / | / | /
COc1ccc(C(NC(=O)C2CCN(CCOc3ccccc3)CC2)c2ccccn2)cc1 (configuration not stated) | / | . | / | / | / | . | / | / | / | /
CCOC(=O)CNC(=O)CSc1nc2sc(C)c(C)c2c(=O)n1C | . | . | . | . | . | . | . | . | . | .
O=C(CCCCCN1C(=O)c2ccccc2C1=O)Nc1ccc(S(=O)(=O)N2CCCCC2)cc1 | . | . | . | . | . | . | / | / | / | /
COc1ccc(CCC(=O)Nc2ncc(C)s2)cc1 | / | . | . | . | . | . | / | / | / | /
Cc1cc(CN2CCCC(C(=O)Nc3ccc(-c4nc5ccccc5[nH]4)cc3)C2)n[nH]1 (configuration not stated) | / | . | . | . | . | . | / | / | / | /
Cc1nc(OCc2ccccc2)c2ccccc2n1 | . | . | 100 | . | . | . | . | . | . | .
Cc1nnc2ccc(N3CCCC3)nn12 | . | . | 25 | . | . | . | . | . | . | .
